The values that follow come from PubChem BioAssay.

The source made the active and inactive calls.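 How the source made its calls, unless noted: active means calcium signal rise above buffer-control mean plus 5 SD in both duplicates, and also a hit in the primary screen; inactive means the rest.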

For one experiment, the target named is Short transient receptor potential channel 6 (Mus musculus) (UniProt Q61143). In words: TRPC6 potentiation by TRPC4 potentiator hits, confirmation, selectivity assay for TRPC4 potentiator project, HEK293 cells, membrane potential dye, duplicate (AID 434952;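 active means compound raising the membrane signal above positive-control mean plus 3 SD in both repeats, and a primary screen hit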). Conditions: HEK293 TRPC6, membrane potential dye fluorescence, at 10 µM, maximal acetylcholine added after compound.
Sequence of Short transient receptor potential channel 6 (Mus musculus) (Q61143 whole entry, looked up): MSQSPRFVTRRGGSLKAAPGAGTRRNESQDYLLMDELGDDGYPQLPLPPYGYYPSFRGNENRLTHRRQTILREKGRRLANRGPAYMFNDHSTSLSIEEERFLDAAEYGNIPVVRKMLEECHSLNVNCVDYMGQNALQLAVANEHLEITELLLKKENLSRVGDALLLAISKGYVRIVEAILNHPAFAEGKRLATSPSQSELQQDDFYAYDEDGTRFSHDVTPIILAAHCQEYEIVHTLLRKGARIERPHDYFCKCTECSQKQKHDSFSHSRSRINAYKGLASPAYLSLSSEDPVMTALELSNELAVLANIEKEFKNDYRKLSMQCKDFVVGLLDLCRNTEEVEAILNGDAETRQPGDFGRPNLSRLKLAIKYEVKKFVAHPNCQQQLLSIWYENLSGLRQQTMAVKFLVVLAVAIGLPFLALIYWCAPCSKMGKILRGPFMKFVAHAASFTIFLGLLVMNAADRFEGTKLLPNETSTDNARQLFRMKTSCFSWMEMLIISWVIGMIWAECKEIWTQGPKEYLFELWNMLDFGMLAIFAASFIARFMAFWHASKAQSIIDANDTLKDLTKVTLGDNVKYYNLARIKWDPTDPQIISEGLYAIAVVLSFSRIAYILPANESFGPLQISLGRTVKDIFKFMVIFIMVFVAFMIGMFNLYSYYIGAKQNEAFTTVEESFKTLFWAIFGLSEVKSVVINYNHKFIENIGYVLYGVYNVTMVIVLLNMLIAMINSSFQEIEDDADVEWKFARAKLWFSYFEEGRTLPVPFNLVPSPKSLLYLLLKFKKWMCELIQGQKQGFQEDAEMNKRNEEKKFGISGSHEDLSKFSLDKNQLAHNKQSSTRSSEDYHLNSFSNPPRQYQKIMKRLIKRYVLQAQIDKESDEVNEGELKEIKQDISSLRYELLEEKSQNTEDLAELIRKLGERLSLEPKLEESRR
Turning to `Cc1cc(/C=C2/C(=N)N3C(=NC2=O)SN=C3S(C)(=O)=O)c(C)n1-c1ccccc1F`, the result was inactive.

With `Cc1ccc(O)c(CNc2nc3ccccc3[nH]2)c1`, the result was inactive.

As to `CC(Oc1ccc(Cl)cc1Cl)c1nc(-c2ccccn2)no1` (stereo not drawn), the result was inactive.

With `Fc1ccccc1COc1ccccc1CNCc1ccncc1`, the result was inactive.

Take `CC12CC3(C)CC(C)(C1)CC(NC(=O)N1CCCC1)(C2)C3`: the outcome was inactive.

On to `Clc1cccc(COn2c(-c3ccc(Cl)cc3Cl)nc3ncccc32)c1`, for which the outcome was inactive.

Consider `CC1CCN(CCCOc2ccc(OCc3ccccc3)cc2)CC1`, for which the result was inactive.

For `CCN(CC)C(=O)C1CCCN(Cc2cccc(Oc3ccccc3)c2)C1` (stereo not drawn), the outcome was inactive.

For the compound `O=C(O)c1ccc(NC(=S)NC(=O)c2ccc(-c3ccccc3)cc2)cc1`, the outcome was inactive.

For the compound `Cc1ccc(C)c2[nH]c(=O)c(CN(Cc3nnnn3C3CCCCC3)CC3CCCO3)cc12` (stereo not drawn), the outcome was inactive.

For the compound `CC(C)CN(CC(C)C)c1nc(N)c(C#N)c(CC#N)c1C#N`, the result was inactive.

For `CC(C)Oc1cccc(C(=O)C2CCCN(Cc3cnn(C(C)C)c3)C2)c1` (stereo not drawn), the outcome was inactive.

With `Cc1ccc(O)c(Sc2cc(C)ccc2O)c1`, the result was inactive.

For `Cc1cccc(Cn2c(C(C)(C)C)cc3cccnc32)c1`, the outcome was inactive.

Consider `Cc1cc(N2CCC(C)CC2)nc2cccc(O)c12`, for which the result was inactive.

With `CSCCNCc1cn(-c2ccc(F)cc2F)nc1-c1ccccc1C`, the result was inactive.

`CC(/C=C1\SC(=S)N(C(C(=O)O)C(C)C)C1=O)=C\c1ccccc1` (stereo not drawn): the result was inactive.

As to `CCN(CC)CCn1c2ccccc2c2cnc(N)c(C#N)c21`, the outcome was inactive.

On to `CCOC(=O)C1CCN(CC(O)COc2ccc(C(C)(C)C)cc2)CC1` (stereo not drawn), for which the result was inactive.

For the compound `CCOC(=O)c1oc2ccccc2c1CN1CCCCC1`, the result was inactive.

With `CC(C)Cc1cc(CN2CCCC(CO)(Cc3cccc(Cl)c3)C2)[nH]n1` (stereo not drawn), the result was inactive.

With `CCCCOc1ccc(CSCCN=C(N)N)cc1`, the outcome was inactive.

Regarding `N#Cc1c(NC(=O)C2CC(Cl)=CCC2C(=O)O)sc2c1CCCCC2` (stereo not drawn), the result was inactive.

With `Cc1ccccc1C(=O)NC1CC2CCC(C1)N2Cc1ccccc1` (stereo not drawn), the result was inactive.

Turning to `COc1ccc(/C=C2\SC(=S)N(C(Cc3ccccc3)C(=O)O)C2=O)cc1` (stereo not drawn), the result was inactive.

As for `Cc1cc(NCc2ccccc2)nc(N2CCOCC2)n1`, the outcome was inactive.

`CCCc1nc(SC2CCCC2)c2c(=O)n(C)c(=O)n(C)c2n1`: the outcome was inactive.

Turning to `Fc1ccccc1Sc1ccccc1CNC1=NCCN1`, the result was inactive.

Regarding `CCc1nc2ccccc2n1Cc1ccccc1OC`, the outcome was inactive.

For `CSc1nc(N2CCOCC2)c2c3c(sc2n1)CCCC3`, the outcome was inactive.

Turning to `COc1cccc(CNC(=O)CCC2CCCN(Cc3cc(Cl)ccc3O)C2)c1` (stereo not drawn), the outcome was inactive.

As to `CCOC(=O)C1(Cc2ccccc2C)CCCN(Cc2ccc(NC(C)=O)cc2)C1` (stereo not drawn), the result was inactive.

With `CCn1c(NCc2c[nH]c3ccccc23)nc2ccccc21`, the result was inactive.

Regarding `O=C(c1ccc2c(c1)OCO2)C1CCCN(Cc2ccccc2OC(F)F)C1` (stereo not drawn), the result was inactive.

As to `CC(C)(C)c1cc2cccnc2n1Cc1ccccc1`, the outcome was inactive.

With `Cc1cccc(C)c1-n1cccc1/C=C1\SC(=S)N(c2cccc(C(=O)O)c2)C1=O`, the result was inactive.

Turning to `COc1ccc2nc(NCc3ccccc3)[nH]c2c1`, the outcome was inactive.

On to `Cc1ccc(C(=O)NC(=S)Nc2c(C)ccc3nsnc23)cc1`, for which the outcome was inactive.

Consider `Cc1ccccc1N1CC(O)(c2cccs2)[N+]2=C1CCCC2` (stereo not drawn), for which the outcome was inactive.

Another experiment concerns the target Short transient receptor potential channel 4 (Mus musculus) (UniProt Q9QUQ5). In words: calcium flux activators in TRPC4/5HT1a cells, counter-screen for TRPC4 activator project, cell-based, second counter screen, HEK293 TRPC4/5HT1a, Fluo-4 (AID 434977). To be noted: Fluo-4 calcium flux, at 10 µM. On the technique in general: Calcium flux is commonly read through the fluorescence of an indicator in the cells.
As for `Cc1cc(/C=C2/C(=N)N3C(=NC2=O)SN=C3S(C)(=O)=O)c(C)n1-c1ccccc1F`, the result was inactive.

For `Cc1ccc(O)c(CNc2nc3ccccc3[nH]2)c1`, the result was inactive.

As for `CC(Oc1ccc(Cl)cc1Cl)c1nc(-c2ccccn2)no1` (stereo not drawn), the result was inactive.

Regarding `Fc1ccccc1COc1ccccc1CNCc1ccncc1`, the result was inactive.

As to `CC12CC3(C)CC(C)(C1)CC(NC(=O)N1CCCC1)(C2)C3`, the result was inactive.

Regarding `Clc1cccc(COn2c(-c3ccc(Cl)cc3Cl)nc3ncccc32)c1`, the result was inactive.

In the case of `CC1CCN(CCCOc2ccc(OCc3ccccc3)cc2)CC1`, the result was inactive.

Consider `CCN(CC)C(=O)C1CCCN(Cc2cccc(Oc3ccccc3)c2)C1` (stereo not drawn), for which the result was inactive.

For `O=C(O)c1ccc(NC(=S)NC(=O)c2ccc(-c3ccccc3)cc2)cc1`, the result was inactive.

In the case of `Cc1ccc(C)c2[nH]c(=O)c(CN(Cc3nnnn3C3CCCCC3)CC3CCCO3)cc12` (stereo not drawn), the outcome was inactive.

Take `CC(C)CN(CC(C)C)c1nc(N)c(C#N)c(CC#N)c1C#N`: the outcome was inactive.

In the case of `CC(C)Oc1cccc(C(=O)C2CCCN(Cc3cnn(C(C)C)c3)C2)c1` (stereo not drawn), the outcome was inactive.

With `Cc1ccc(O)c(Sc2cc(C)ccc2O)c1`, the outcome was inactive.

Regarding `Cc1cccc(Cn2c(C(C)(C)C)cc3cccnc32)c1`, the outcome was inactive.

Consider `Cc1cc(N2CCC(C)CC2)nc2cccc(O)c12`, for which the result was inactive.

Consider `CSCCNCc1cn(-c2ccc(F)cc2F)nc1-c1ccccc1C`, for which the outcome was inactive.

Consider `CC(/C=C1\SC(=S)N(C(C(=O)O)C(C)C)C1=O)=C\c1ccccc1` (stereo not drawn), for which the result was inactive.

Take `CCN(CC)CCn1c2ccccc2c2cnc(N)c(C#N)c21`: the outcome was inactive.

As for `CCOC(=O)C1CCN(CC(O)COc2ccc(C(C)(C)C)cc2)CC1` (stereo not drawn), the outcome was inactive.

On to `CCOC(=O)c1oc2ccccc2c1CN1CCCCC1`, for which the outcome was inactive.

For `CC(C)Cc1cc(CN2CCCC(CO)(Cc3cccc(Cl)c3)C2)[nH]n1` (stereo not drawn), the outcome was inactive.

For the compound `CCCCOc1ccc(CSCCN=C(N)N)cc1`, the result was inactive.

Regarding `N#Cc1c(NC(=O)C2CC(Cl)=CCC2C(=O)O)sc2c1CCCCC2` (stereo not drawn), the outcome was inactive.

As to `Cc1ccccc1C(=O)NC1CC2CCC(C1)N2Cc1ccccc1` (stereo not drawn), the result was inactive.

On to `COc1ccc(/C=C2\SC(=S)N(C(Cc3ccccc3)C(=O)O)C2=O)cc1` (stereo not drawn), for which the result was inactive.

With `Cc1cc(NCc2ccccc2)nc(N2CCOCC2)n1`, the result was inactive.

Turning to `CCCc1nc(SC2CCCC2)c2c(=O)n(C)c(=O)n(C)c2n1`, the result was inactive.

Take `Fc1ccccc1Sc1ccccc1CNC1=NCCN1`: the result was inactive.

`CCc1nc2ccccc2n1Cc1ccccc1OC`: the result was inactive.

For `CSc1nc(N2CCOCC2)c2c3c(sc2n1)CCCC3`, the outcome was inactive.

For `COc1cccc(CNC(=O)CCC2CCCN(Cc3cc(Cl)ccc3O)C2)c1` (stereo not drawn), the result was inactive.

For the compound `CCOC(=O)C1(Cc2ccccc2C)CCCN(Cc2ccc(NC(C)=O)cc2)C1` (stereo not drawn), the result was inactive.

Turning to `CCn1c(NCc2c[nH]c3ccccc23)nc2ccccc21`, the outcome was inactive.

For the compound `O=C(c1ccc2c(c1)OCO2)C1CCCN(Cc2ccccc2OC(F)F)C1` (stereo not drawn), the outcome was inactive.

Consider `CC(C)(C)c1cc2cccnc2n1Cc1ccccc1`, for which the result was inactive.

With `Cc1cccc(C)c1-n1cccc1/C=C1\SC(=S)N(c2cccc(C(=O)O)c2)C1=O`, the outcome was inactive.

In the case of `COc1ccc2nc(NCc3ccccc3)[nH]c2c1`, the result was inactive.

Take `Cc1ccc(C(=O)NC(=S)Nc2c(C)ccc3nsnc23)cc1`: the outcome was inactive.

Regarding `Cc1ccccc1N1CC(O)(c2cccs2)[N+]2=C1CCCC2` (stereo not drawn), the outcome was inactive.
